High-throughput results from PubChem.
This is one part of a sample in which hits are shown more often than they occur.
KDM5B inh – blocks human KDM5B histone demethylase activity. Q9UGL1. KDM5B demethylase, FDH-coupled NADH fluorescence (FDH is formaldehyde dehydrogenase). Potency, µM (series often up to 57.7 µM), actives largely listed as inhibitors. 220,000 compounds, 2.6% hits. AID 1347165; active = well fitted inhibition curve with a large enough effect; also: 0% is about no effect; nearly all actives have a fitted effect of over 70% in size
Target sequence (Q9UGL1 whole entry, looked up): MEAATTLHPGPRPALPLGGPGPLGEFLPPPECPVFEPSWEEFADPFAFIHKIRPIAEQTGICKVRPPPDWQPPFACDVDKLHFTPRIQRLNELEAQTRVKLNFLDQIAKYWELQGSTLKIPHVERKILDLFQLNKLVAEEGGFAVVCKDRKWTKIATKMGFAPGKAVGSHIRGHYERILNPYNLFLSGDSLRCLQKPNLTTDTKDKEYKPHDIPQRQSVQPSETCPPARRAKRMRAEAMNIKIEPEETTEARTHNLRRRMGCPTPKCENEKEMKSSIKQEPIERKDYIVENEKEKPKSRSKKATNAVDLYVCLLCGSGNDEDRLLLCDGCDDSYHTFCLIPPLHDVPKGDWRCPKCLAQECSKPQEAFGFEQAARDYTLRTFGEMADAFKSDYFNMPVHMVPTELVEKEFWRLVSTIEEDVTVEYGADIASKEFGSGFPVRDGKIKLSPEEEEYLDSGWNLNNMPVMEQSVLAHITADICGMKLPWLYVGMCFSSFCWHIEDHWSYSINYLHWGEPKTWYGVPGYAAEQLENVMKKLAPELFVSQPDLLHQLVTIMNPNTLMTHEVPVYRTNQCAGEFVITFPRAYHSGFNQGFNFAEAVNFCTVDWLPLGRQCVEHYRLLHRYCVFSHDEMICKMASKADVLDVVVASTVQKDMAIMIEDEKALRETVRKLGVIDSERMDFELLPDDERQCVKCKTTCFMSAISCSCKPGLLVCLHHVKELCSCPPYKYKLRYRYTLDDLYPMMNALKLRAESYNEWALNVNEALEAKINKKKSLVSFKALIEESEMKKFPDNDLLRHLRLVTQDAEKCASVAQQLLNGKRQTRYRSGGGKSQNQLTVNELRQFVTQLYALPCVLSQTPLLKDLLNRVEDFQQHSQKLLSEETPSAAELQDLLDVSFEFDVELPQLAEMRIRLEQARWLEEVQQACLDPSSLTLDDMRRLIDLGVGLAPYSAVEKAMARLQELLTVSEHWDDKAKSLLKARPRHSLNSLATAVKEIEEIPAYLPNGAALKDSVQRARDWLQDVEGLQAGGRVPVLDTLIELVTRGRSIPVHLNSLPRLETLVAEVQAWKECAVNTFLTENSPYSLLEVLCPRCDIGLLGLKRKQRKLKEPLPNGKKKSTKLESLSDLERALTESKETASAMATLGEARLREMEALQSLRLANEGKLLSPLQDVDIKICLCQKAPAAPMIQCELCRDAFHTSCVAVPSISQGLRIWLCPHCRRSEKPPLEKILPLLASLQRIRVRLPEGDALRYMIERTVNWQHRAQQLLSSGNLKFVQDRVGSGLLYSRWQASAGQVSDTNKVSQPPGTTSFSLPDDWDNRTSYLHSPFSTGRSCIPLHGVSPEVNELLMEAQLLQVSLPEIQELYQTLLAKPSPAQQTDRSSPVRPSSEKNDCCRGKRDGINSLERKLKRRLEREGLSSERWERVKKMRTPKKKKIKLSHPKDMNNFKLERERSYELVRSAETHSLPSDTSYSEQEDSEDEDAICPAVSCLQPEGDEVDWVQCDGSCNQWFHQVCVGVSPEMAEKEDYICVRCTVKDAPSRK
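Coupled FDH/NAD⁺ fluorescence readout. KDM5BΔAP 200 nM final; compound titration, 10 min RT preincubation; substrate mix 12.5 µM H3K4me3, 25 µM 2-OG, 50 µM Fe(II), 100 µM ascorbate, 0.25 mM NAD⁺, 0.25 U/mL FDH; ΔRFU over 30 min.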
Active calls of the source: *; i = inactive; ! = not confirmed by another sample. Potency is read from the fitted curve at half-maximal effect.

SMILES	KDM5B inh
O=C(c1nccc2ccccc12)N1CCc2c(nc(-c3ccccc3)[nH]c2=O)C1	i
COc1ccccc1C(=O)NCC1Cn2cccc2C(=O)N1C (stereo not given)	i
CCCc1ncncc1C(=O)N1CCCC2(CC1)CNC(=O)O2 (stereo not given)	i
CC(=O)NC1(C)CCN(Cc2cccc(-c3cccc4ncccc34)c2)C1 (stereo not given)	39.8µM*
O=C(CCc1nnn2c1CN(C(=O)c1cccc3[nH]ccc13)CC2)N1CCCC1	28.2µM*
Cc1ncccc1OC1(C(=O)N2CCCC2c2nc(C(C)C)no2)CCNCC1 (stereo not given)	i
CCc1noc(-c2cccn3c(CNC(=O)c4ccccc4F)nnc23)n1	31.6µM*
CN1C(=O)C(CC(=O)NC2CCC(O)CC2)(Cc2ccccc2)c2ccccc21 (stereo not given)	i
Cc1cc(C)cc(C(=O)NCc2ccco2)c1	i
COc1ccccc1/C=C/c1nc(C#N)c(NCCCN2CCOCC2)o1	i
O=C(c1cccc(F)c1)N1CCC(c2nc(C3CCOCC3)no2)C1 (stereo not given)	i
COC(=O)NC(C)c1nc(-c2cccnn2)no1 (stereo not given)	i
Cc1ccc(C(=O)OCc2ccc(C#N)cc2)cc1O	i
Cc1ccc(C(=O)C(C)Oc2ccc(C#N)cc2)cc1C (stereo not given)	i
Cn1cc(C(=O)N2CCOc3c(O)cc(-c4csc5ccccc45)cc3C2)cn1	i
CC(=O)Nc1ccc(NC(=O)CC2C(=O)NCCN2C(=O)CN2CCN(CCO)CC2)cc1 (stereo not given)	i
CN1CCCC1COc1ccc2c(n1)CN(Cc1ccc(F)cc1)C(=O)CO2 (stereo not given)	i
CN1CCC2(C1)CN(Cc1ccccc1)c1ccc(C(=O)NCc3cccs3)cc12 (stereo not given)	35.5µM*
CCCOc1ccccc1C(=O)Nc1nonc1CC	i
CCOc1nccnc1NC1CCN(C(=O)c2ccnn2CC)CC1	28.2µM*
Cc1nc(SCC(=O)Nc2ccccc2)oc1C	i
Cc1ccc2nc(C3CCN(Cc4ccc(C#N)cc4)CC3)[nH]c(=O)c2c1	79.4µM*!
COCCNC(=O)c1nc(-c2ccc(OC)cc2)c2ccccn12	89.1µM*
O=C(NCc1ccc(-c2ncon2)cc1)[C@H]1CCC[C@@H](O)C1	i
COc1ccc(-c2ocnc2C(=O)Nc2c(C)cc(C)cc2C)cc1	i
SMILES	KDM5B inh
O=C1C(N2CCN(S(=O)(=O)Cc3cccc(Cl)c3)CC2)CCN1Cc1cccnc1 (stereo not given)	i
O=C(NCc1csc(-c2cnccn2)n1)[C@H]1CCC[C@H](O)C1	28.2µM*
COc1cccc(-c2ccc3ncn(-c4ccc(F)cc4F)c(=O)c3n2)c1	i
O=C(NCCc1ccccc1)C1CCN(C(=O)[C@H]2CCC[C@H](O)C2)CC1	i
Cc1nn(CC(O)c2ccc(F)cc2)c(=O)c2ccccc12 (stereo not given)	i
COc1ccc(Cl)cc1-c1ccc2c(c1)C(=O)N1CC[C@H](NC(=O)c3cccs3)[C@H]1C(=O)N2	25.1µM*
COCCCNC(=O)C1(C)CN(C)Cc2ccc(NCc3ccccc3)nc21 (stereo not given)	31.6µM*
CCc1cn(C[C@H](NC(=O)C(C)(C)C)C(=O)O)c(=O)[nH]c1=O	i
O=C(NC1CCCC1)C(Sc1nc2ccccc2o1)c1ccccc1 (stereo not given)	i
COC(=O)c1ccc(CNC(=O)NCc2coc(-c3cccs3)n2)cc1	i
Cc1ccsc1C(=O)N1CCOc2ccc(CN3CCc4ccccc4C3)cc2C1	i
CCOc1cc(Br)c(/C=C2/NC(=O)NC2=O)cc1OC	i
CC(=O)Oc1ccc2c(C)c(CC(=O)NCCc3ccc(Cl)cc3)c(=O)oc2c1OC(C)=O	i
O=C(NCC1Cn2cccc2C(=O)N1Cc1ccccc1)C1CC1 (stereo not given)	i
COCCN1CCC2(C1)CN(C)c1ccc(C(=O)NCc3ccccc3)cc12 (stereo not given)	35.5µM*
COc1ccc(Nc2nc(NCc3ccc4c(c3)OCO4)nc3nccnc23)cc1	i
COc1ccc(CNC(=O)C2(N3C[C@@H](C)O[C@@H](C)C3)Cc3ccccc3C2)cc1	i
CC(C)c1ccc(Nc2c(-c3ccc(N(C)C)cc3)nc3cnccn23)cc1	i
CN1[C@@H](CCC(=O)N2CCN(c3ccccc3)CC2)CNC(=O)[C@@H]2[C@H]1CCN2Cc1ccc(F)cc1	i
Cc1ccc(-c2nnc3ccc(NCc4cccc(F)c4)nn23)nc1	i
O=C1NCc2ccccc2CC12CCCN(Cc1ccc(O)cc1)C2 (stereo not given)	i
Cc1ccc(-c2nc3cccc(C)c3nc2-c2ccc(C)cc2)cc1	i
COC(=O)c1ccccc1NC(=O)N1CCN(Cc2nc(-c3ccc(C)cc3)oc2C)CC1	i
Cc1nn(C)c2nc(NCCC(=O)N3CCCC3)sc12	i
C=CCO[C@@H]1CCN2C(=O)c3cc(-c4ccccc4)ccc3NC(=O)[C@H]12	i
SMILES	KDM5B inh
O=C(Cn1nc(-c2ccc(F)cc2)ccc1=O)NC1CCCc2c1[nH]c1ccccc21 (stereo not given)	14.1µM*
O=C(O)C(c1c[nH]c2ccccc12)N1CCN(C/C=C/c2ccccc2)CC1 (stereo not given)	i
COc1ccc(-c2cc3c(=O)n(CCNC(=O)c4ccc(C)s4)ccn3n2)cc1	i
CCCC(C)NC(=O)c1ccc2c(c1)NC(=O)CS2 (stereo not given)	i
Clc1ccc2nc(-c3nc(C4CCOC4)no3)cn2c1 (stereo not given)	22.4µM*
CC(C)Oc1ccc(C(=O)Oc2ccc(C#N)cc2)cc1	i
O=C(CSc1ccc(Cl)cc1)N[C@@H]1COCC[C@@H]1OCC1CC1	i
CCc1c(C)sc(NC(=O)Cc2ccccc2)c1C#N	i
O=C1Nc2ccc(-c3ccc(F)cc3F)cc2C(=O)N2CC[C@H](NC(=O)N3CCOCC3)[C@@H]12	i
CCc1cc(C(=O)Nc2sc(Cc3ccccc3)cc2C(N)=O)cs1	i
Cc1ccc(S(=O)(=O)N(CC(=O)N2CCc3ccccc3C2)Cc2ccc(Cl)cc2)cc1	i
COc1ccc([C@H]2CN(C(=O)C3(c4ccc(F)cc4)CC3)C[C@@H]2N)cc1	i
Cc1nc(CNC(=O)c2cccc(S(=O)(=O)N3CCOCC3)c2)cs1	i
COC(=O)C1=C(C)N(C(C)C)C(=O)C1(NC(=O)C1CC1)C(F)(F)F (stereo not given)	i
Cc1cccc(-c2[nH]ncc2CNC(=O)c2cccc(N(C)C)c2)c1	28.2µM*
CC(C)CNC(=O)NC(=O)CSc1nnc(-c2ccc(C(C)(C)C)cc2)n1Cc1ccco1	i
COc1ccc(CN2CCOc3nc(-c4cc(F)cc(F)c4)ncc3C2=O)cc1	i
C=CCNC(=O)N[C@H]1C[C@@H](C(=O)N[C@H](Cc2c[nH]c3ccccc23)C(N)=O)N(C(=O)c2cccn2C)C1	i
O=C(NCc1cccc(C(F)(F)F)c1)c1ccc2nccn2c1	35.5µM*
Cc1cc(C)nc(CNC(=O)[C@H]2CCC[C@@H](O)C2)n1	i
CC(C)(C(=O)NCc1ccc(CN2CCCC2)cc1)c1ccccc1	i
COc1ccccc1Nc1nc(-c2c[nH]c(C(=O)N3CCCC3)c2)cs1	i
c1ccc(Cn2nc(C3CCOCC3)nc2C2CCC2)cc1	i
